From PubChem
ELG1 repair inh: ELG1-dependent DNA repair inhibition; hit rate 2.3% among 330,000; HEK293T ELG1-luciferase reporter, luminescence, 16 h; DNA damage induced by 5-fluorouridine; Potency, µM (top dose mostly 46.1 µM), inactives show at the top dose activity change, negative = inhibition, usual class: inhibitors; also: % is scaled to controls: 0 for no effect and ±100 for the full control effect; nearly all actives have a fitted effect of over 55% in size
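Reporter activity after DNA damage by 5-fluorouridine is monitored. Compound-treated cells incubate 16 hr at 37 °C, then ONE-Glo is added for 30 min before luminescence reading.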
KB-3-1 tox: KB-3-1 parental cell cytotoxicity; KB-3-1 viability, CellTiter-Glo ATP luminescence, 72 h; Potency, µM (titrated, usually from 46.1 µM), most hits filed as cytotoxic; hit rate 1.4% among 400,000; AID 1347075; also: % is scaled to controls: 0 for no effect and ±100 for the full control effect; nearly all actives have a fitted effect of over 60% in size
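72 h, 37 °C compound treatment of KB-3-1 parental cells; CellTiter-Glo added, 10 min, luminescence read. Data corrected against DMSO-only plates and normalized before curve fitting.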
KB-V1 cytotox: kills drug-selected multidrug resistant KB-V1 cells; KB-V1 MDR cells viability, CellTiter-Glo, 72 h; hit rate 3.4% among 400,000; Potency, µM (doses to about 46.1 µM), most hits filed as cytotoxic; also: % is scaled to controls: 0 for no effect and ±100 for the full control effect; nearly all actives have a fitted effect of over 60% in size
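Luminescent ATP read-out (CellTiter-Glo, 10 min) measures survival of drug-selected KB-V1 MDR cells after 72 h, 37 degrees C compound exposure. Medium: phenol-red-free DMEM, 10% FBS. Values from fitted concentration-response curves.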
SW480 rereplic: induces DNA re-replication in SW480 colon adenocarcinoma cells; Potency, µM (series often up to 46.1 µM), for inactives: at the highest dose re-replication activation, actives largely listed as activators; SW480 DNA re-replication, Hoechst DNA content imaging, 48 h; hit rate 1.8% among 340,000; also: % of control where 0% means no effect; nearly all actives have a fitted effect of over 55% in size
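250 cells/well; 23 nL cpd via pin tool; 48 hr, 37 C, 5% CO2; Hoechst 40 min; imager read of total nuclear intensity, ex 405/em 500-530 nm.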
MCF10A rerep: induces DNA re-replication in MCF 10a normal breast cells. MCF 10A DNA re-replication, Hoechst nuclear intensity, 48 h. Potency, µM (highest dose often 46.1 µM), inactives show at the highest dose activity, positive = re-replication, hits mostly activators. hit rate 2.9% among 350,000. AID 624296; also: % of control where 0% means no effect; nearly all actives have a fitted effect of over 50% in size
* marks the source's active call; other numbers are inactive results; ! = not confirmed by another sample. The list is not random: actives were taken first. Their share in the collection is about 8.1%. Calls follow the shape of the dose curve; as a rule, active = well fitted curve in the direction sought with a large enough effect; inconclusive = small, poorly fitted or top-dose-only effect, or another doubt; inactive = no such curve, though single readings can be large; an effect the other way counts as inactive or inconclusive. Potency is read from the fitted curve at half-maximal effect.

CCC1SC2=NC(C)=C(C(=O)OC)C(c3ccc(C)cc3)N2C1=O (stereo not given) was read as ELG1 repair inh -5%, KB-3-1 tox inactive, KB-V1 cytotox inactive, SW480 rereplic 1% and MCF10A rerep -2%.
Screening Cc1cccn2c(=O)c3cc(C(=O)NCc4ccco4)c(=N)n(C4CCCC4)c3nc12 returned ELG1 repair inh 9%, KB-3-1 tox inactive, KB-V1 cytotox inactive, SW480 rereplic 1.8µM* and MCF10A rerep 2.1µM*.
For Cc1nc(Nc2ccccc2)sc1C(=O)c1ccccc1 the results were ELG1 repair inh inconclusive, KB-3-1 tox inactive, KB-V1 cytotox inactive, SW480 rereplic -8% and MCF10A rerep inconclusive.
Cc1nc2cc(C)c(C)cc2s1 was read as ELG1 repair inh -6%, KB-3-1 tox inactive, KB-V1 cytotox inactive, SW480 rereplic 1% and MCF10A rerep -2%.
`COc1ccc(OC)c(/C=N/Nc2nncn2/N=C/c2cc(OC)ccc2OC)c1` gave ELG1 repair inh inconclusive, KB-3-1 tox 21µM*, KB-V1 cytotox inconclusive, SW480 rereplic inconclusive and MCF10A rerep 23µM*.
COc1ccc(-c2cc(C(=O)NCC(c3ccccc3)N(C)C)c3ccccc3n2)cc1OC (stereo not given) was read as ELG1 repair inh -19%, KB-3-1 tox inactive, KB-V1 cytotox inactive, SW480 rereplic 18µM* and MCF10A rerep 18µM*.
Screening O=C(C1=C[C@H](c2csc3ccccc23)C[C@H](OCc2ccc(CO)cc2)O1)N1CCN(Cc2ccccc2)CC1 returned ELG1 repair inh inconclusive, KB-3-1 tox inconclusive, KB-V1 cytotox inactive, SW480 rereplic -11% and MCF10A rerep inconclusive.
`CCOC(=O)N1CCN(S(=O)(=O)c2ccc3c(c2)SCC(=O)N3)CC1` gave ELG1 repair inh 21µM*, KB-3-1 tox inactive, KB-V1 cytotox inactive, SW480 rereplic 12% and MCF10A rerep 13%.
Screening COc1ccc(OCCN2CCC(C(=O)NC(c3ccc(F)cc3)c3ncccc3C)CC2)cc1 (stereo not given) returned KB-3-1 tox inactive and KB-V1 cytotox inactive.
For CN(CC(=O)Nc1ccccc1Br)c1ncnc2sccc12 the results were ELG1 repair inh 12µM*, KB-3-1 tox inconclusive, KB-V1 cytotox inactive, SW480 rereplic -10% and MCF10A rerep 1%.
`CSC1=NSC2=NC(=O)/C(=C\c3coc4ccccc4c3=O)C(=N)N12` gave ELG1 repair inh 14%, KB-3-1 tox inconclusive, KB-V1 cytotox inactive, SW480 rereplic -21% and MCF10A rerep inconclusive.
Screening COc1ccc(CCn2c(=N)c(C(=O)NCCN3CCOCC3)cc3c(=O)n4ccccc4nc32)cc1OC returned ELG1 repair inh -2%, KB-3-1 tox inactive, KB-V1 cytotox inactive, SW480 rereplic -8% and MCF10A rerep 5%.
For CC(=O)c1ccc(NC(=O)c2cc(C3CC3)nc3c2c(C)nn3-c2ccc(C)cc2)cc1 the results were KB-3-1 tox inactive and KB-V1 cytotox inactive.
Screening Cc1nn(-c2ccccc2)c(-n2cccc2)c1C(=O)NCCc1ccc(Cl)cc1 returned KB-3-1 tox inactive and KB-V1 cytotox inconclusive.
`CCc1cccc(CC)c1NC(=O)C1CCN(C(=O)c2ccco2)CC1` gave ELG1 repair inh -5%, KB-3-1 tox inactive, KB-V1 cytotox inconclusive, SW480 rereplic -2% and MCF10A rerep -3%.
O=C(OCC(=O)N1CCC(Cc2ccccc2)CC1)c1cccnc1Cl was read as ELG1 repair inh -11%, KB-3-1 tox inactive, KB-V1 cytotox inactive, SW480 rereplic -3% and MCF10A rerep 2%.
Screening CCOC(=O)c1sc2nc(C)nc(N3CCN(S(=O)(=O)c4ccccc4)CC3)c2c1C returned ELG1 repair inh 23µM*, KB-3-1 tox inconclusive, KB-V1 cytotox inconclusive, SW480 rereplic -1% and MCF10A rerep -1%.
For c1cnc2ncc3sccc3c2c1 the results were ELG1 repair inh 8%, KB-3-1 tox inactive, KB-V1 cytotox inactive, SW480 rereplic 16µM* and MCF10A rerep -7%.
For CC[C@]12c3[nH]c4ccc(Cl)cc4c3CCN1C(=O)[C@@H](CC(=O)NCCCn1ccnc1)C[C@@H]2C(=O)N1CCN(C(=O)c2ccco2)CC1 the results were ELG1 repair inh 4%, KB-3-1 tox inactive, KB-V1 cytotox inactive, SW480 rereplic 7% and MCF10A rerep 7%.
`Cc1ccc(C(=O)NC(=S)NNC(=O)c2ccccc2O)cc1` gave ELG1 repair inh 31%, KB-3-1 tox inactive, KB-V1 cytotox inactive, SW480 rereplic -2% and MCF10A rerep inconclusive.
CCOC(=O)c1sc2nc(C)nc(NCc3ccccc3)c2c1C was read as ELG1 repair inh 23µM*, KB-3-1 tox inactive, KB-V1 cytotox inactive, SW480 rereplic -13% and MCF10A rerep inconclusive.
CCCCNc1c(-c2ccc(SC3CCCCC3)cc2)nc2ccccn12 was read as ELG1 repair inh inconclusive, KB-3-1 tox inconclusive, KB-V1 cytotox 21µM*!, SW480 rereplic 0% and MCF10A rerep inconclusive.
`Cc1ccccc1NS(=O)(=O)c1cccc(-c2nnc(-c3ccccc3)o2)c1` gave ELG1 repair inh inconclusive, KB-3-1 tox inactive, KB-V1 cytotox inactive, SW480 rereplic -18% and MCF10A rerep 14%.
CC(C)Cc1nnc(NC(=O)CCC(=O)N2CCN(c3ccc([N+](=O)[O-])cc3)CC2)s1 was read as ELG1 repair inh 9.2µM*, KB-3-1 tox inactive, KB-V1 cytotox inactive, SW480 rereplic inconclusive and MCF10A rerep 1%.
For COc1ccc(COc2cc(-c3cccc(OC)c3)nc3ccc(NC(=O)c4ccc(Cl)cc4)cc23)cc1 the results were ELG1 repair inh inconclusive, KB-3-1 tox inconclusive, KB-V1 cytotox inactive, SW480 rereplic 23µM* and MCF10A rerep 26µM*.
For NNC(=O)CN1CCN(c2ncc(C(F)(F)F)cc2Cl)CC1 the results were ELG1 repair inh -13%, KB-3-1 tox inactive, KB-V1 cytotox inactive, SW480 rereplic 3% and MCF10A rerep 6%.
`Cc1cc(/C=N/n2cnnc2)c(C)n1-c1ccc(OCc2ccc(Cl)cc2Cl)cc1` gave ELG1 repair inh inconclusive, KB-3-1 tox 7.3µM*, KB-V1 cytotox 5.2µM*, SW480 rereplic 14% and MCF10A rerep 1.5µM*.
`O=C(c1ccccc1)N1CCCC(C(=O)N2CCCCCC2)C1` (stereo not given) gave ELG1 repair inh 1%, KB-3-1 tox inactive, KB-V1 cytotox 21µM*, SW480 rereplic -10% and MCF10A rerep 0%.
`CCN(CC)CCOC(=O)c1cccnc1` gave SW480 rereplic 2% and MCF10A rerep 11%.
CCCNC(=O)COCc1cc(-c2ccc(F)cc2)on1 was read as KB-3-1 tox inactive and KB-V1 cytotox inactive.
`O=[N+]([O-])c1ccc(-c2nc(NCC3CCCO3)c3ccccc3n2)cc1` (stereo not given) gave ELG1 repair inh 8.2µM*, KB-3-1 tox inactive, KB-V1 cytotox inactive, SW480 rereplic -10% and MCF10A rerep 2%.
